Measurements reported in PubChem BioAssay (NCATS).
Inconclusive results are not listed. The source made the active and inactive calls. Unless noted, calls follow the shape of the dose curve; as a rule, active = well fitted curve in the direction sought with a large enough effect; inconclusive = small, poorly fitted or top-dose-only effect, or another doubt; inactive = no such curve, though single readings can be large; an effect the other way counts as inactive or inconclusive.

How the values were obtained:
[1] = target: Pyruvate kinase PKM (Homo sapiens) (UniProt P14618); experiment: qHTS Assay for Activators of Human Muscle Pyruvate Kinase (AID 954; active = well fitted curve in the direction sought with a large enough effect, not every such curve was filed as active)
Pyruvate kinase PKM (Homo sapiens), sequence (P14618 whole entry, looked up): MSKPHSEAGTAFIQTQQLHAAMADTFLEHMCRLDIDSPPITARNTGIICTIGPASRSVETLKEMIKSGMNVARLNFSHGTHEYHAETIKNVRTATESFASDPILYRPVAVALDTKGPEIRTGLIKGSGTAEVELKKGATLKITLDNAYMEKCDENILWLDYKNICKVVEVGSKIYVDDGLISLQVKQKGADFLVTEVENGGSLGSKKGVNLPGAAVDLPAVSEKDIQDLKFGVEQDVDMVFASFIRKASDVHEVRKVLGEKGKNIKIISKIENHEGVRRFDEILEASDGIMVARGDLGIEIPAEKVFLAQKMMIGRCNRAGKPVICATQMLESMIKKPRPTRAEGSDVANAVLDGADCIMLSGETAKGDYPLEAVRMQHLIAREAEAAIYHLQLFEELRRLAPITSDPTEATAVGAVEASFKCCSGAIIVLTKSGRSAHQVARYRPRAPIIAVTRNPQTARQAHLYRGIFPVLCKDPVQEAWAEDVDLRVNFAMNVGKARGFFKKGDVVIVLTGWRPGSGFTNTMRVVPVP
In short: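 Human PKM2 activity is measured as ATP generation, detected by luciferase-coupled luminescence. The enzyme (0.1 nM) acts on 0.5 mM PEP and 0.1 mM ADP for 1 h at ambient temperature; data are normalized to uninhibited and full-inhibition wells.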

[2] = MultiTox-Fluor Cytotoxicity Assay - LYMP1-001 - Live Cells (AID 947)
[3] = Cell Viability - LYMP1-002 - Assay at 16 hr (AID 948)
In short: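 Acute cytotoxicity is scored as a concentration-dependent fall in intracellular ATP in a human lymphoblastoid line (LYMP1-002) after 16 hr compound exposure at 37 C, measured by luciferase luminescence.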

[4] = MultiTox-Fluor Cytotoxicity Assay - LYMP1-002 - Live Cells (AID 955);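 also: cells exposed to compound for 16 hours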
In short: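 Cytotoxicity in the human lymphoblastoid line LYMP1-002 is measured as loss of live-cell protease activity after 16 h treatment in complete culture medium. AC50 is derived from Hill-equation fits of qHTS concentration-response data.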

[5] = MultiTox-Fluor Cytotoxicity Assay - LYMP1-002 - Dead Cells (AID 960); also: nearly all actives have a fitted effect of over 60% in size
In short: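 Acute cytotoxicity in a human lymphoblastoid line is scored as rising dead-cell protease signal after 16 hr exposure at 37 C, measured fluorometrically (485/520).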

[6] = MultiTox-Fluor Cytotoxicity Assay - LYMP1-003 - Dead Cells (AID 961); also: nearly all actives have a fitted effect of over 70% in size
In short: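 Dead-cell protease release, detected as bis-AAF-R110 fluorescence at 485/520 nm, was measured in LYMP1-003 cells after 16 h compound treatment at 37 C. AC50 values came from Hill-modeled qHTS curves normalized to DMSO (0%) and 15 uM tetraoctylammonium bromide (100%).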

[7] = MultiTox-Fluor Cytotoxicity Assay - LYMP1-003 - Live Cells (AID 962);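 also: cells exposed to compound for 16 hours at 37 °C; cytotoxic hits lower the live-cell protease signal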
In short: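 Cells plated at 2500 per well and incubated 5 hr; compounds added and incubated 16 hr at 37 C; MultiTox-Fluor reagent added for 60 min at room temperature; fluorescence of liberated AFC measured at 405/510 nm.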

[8] = Cell Viability - LYMP1-003 - Assay at 24 hr (AID 963)
In short: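 Acute toxicity in LYMP1-003 lymphoblastoid cells: 24 hr compound treatment at 37 C, ATP measured with CellTiter-Glo after 30 min at room temperature. AC50 derived by fitting the Hill equation to qHTS titrations.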

[9] = Cell Viability - LYMP1-003 - Assay at 40 hr (AID 964); also: nearly all actives have a fitted effect of over 60% in size; also: potency is read from the fitted curve at half-maximal effect
In short: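 This qHTS cytotoxicity screen treats human lymphoblastoid cells (LYMP1-003) with compounds for 40 hr and quantifies cellular ATP via luciferase luminescence.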

[10] = Cell Viability - LYMP2-003 (AID 965);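 also: cells exposed to compounds for 24 h before reading; nearly all actives have a fitted effect of over 50% in size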
In short: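 Acute cytotoxicity is scored as a concentration-dependent drop in intracellular ATP, measured by luciferase luminescence in human lymphoblastoid cells treated for 24 hours at 37 C. AC50 values derive from Hill-equation modelling.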

[11] = Cell Viability - LYMP2-004 (AID 966); also: nearly all actives have a fitted effect of over 65% in size
In short: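 Acute toxicity is scored as a concentration-dependent drop in intracellular ATP, quantified by luciferase luminescence, in human lymphoblastoid cells exposed to compound for 24 hr. AC50 derives from Hill-equation modelling.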

[12] = Cell Viability - LYMP2-005 (AID 967); also: series mostly up to about 92 µM
In short: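 qHTS viability screen in LYMP2-005 cells: 24 h at 37 C with compound, ATP luminescence via CellTiter-Glo, AC50 from Hill curves.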

[13] = Cell Viability - LYMP2-009 (AID 968); also: series mostly up to about 92 µM; nearly all actives have a fitted effect of over 55% in size
[14] = Cell Viability - LYMP2-011 (AID 969); also: nearly all actives have a fitted effect of over 60% in size
In short: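 Acute toxicity is scored as a concentration-dependent drop in intracellular ATP of a human lymphoblastoid line after 24 hr treatment. Values are AC50s modeled with the Hill equation.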

[15] = Cell Viability - LYMP2-013 (AID 970); also: series mostly up to about 92 µM; nearly all actives have a fitted effect of over 55% in size
In short: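 Acute toxicity was measured in human lymphoblastoid cells (2500/well) exposed to compound titrations for 24 hr, with ATP luminescence (CellTiter-Glo) as read-out and AC50 fitted by Hill equation.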

[16] = Cell Viability - LYMP2-015 (AID 971); also: nearly all actives have a fitted effect of over 55% in size
In short: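 Acute toxicity was scored as a concentration-dependent drop in intracellular ATP in lymphoblastoid cells after 24 hr compound exposure in complete medium. Detection used CellTiter-Glo luciferase luminescence.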

[17] = Cell Viability - LYMP2-017 (AID 972);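 also: series mostly up to about 92 µM; cells exposed to compound for 24 hours at 37 °C; nearly all actives have a fitted effect of over 55% in size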
In short: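 Steps: plate 2500 lymphoblastoid cells per well; incubate 5 hr at 37 C; add compound across a concentration series and incubate 24 hr at 37 C; add CellTiter-Glo and read luminescence after 30 min at room temperature; fit Hill curves for AC50.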

[18] = Cell Viability - LYMP2-019 (AID 973); also: nearly all actives have a fitted effect of over 55% in size
In short: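 Cells plated at 2500/well and allowed 5 hr at 37 C before compound addition. After 24 hr incubation, CellTiter-Glo reagent was added, plates sat 30 min at room temperature, and luminescence was recorded.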

[19] = Cell Viability - LYMP2-021 (AID 974)
In short: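 Concentration-response cytotoxicity in a human lymphoblastoid line: 24 hr treatment at 37 C in complete culture medium, tetraoctylammonium bromide as positive control, luminescent ATP quantitation as viability measure.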

Measured: Potency

CCOC(=O)C1=C[C@@]2(CC)CCCN3CCc4c(n1c1ccccc41)[C@H]32
inactive: [1]

O=c1[nH]cnc2[nH]ncc12
inactive: all assays above

NS(=O)(=O)c1cc2c(cc1Cl)NC=NS2(=O)=O
not listed: [5]
inactive: all other assays above

O=c1n(CCCN2CCN(c3cccc(Cl)c3)CC2)nc2ccccn12
inactive: [1]

Clc1cccc(Cl)c1NC1=NCCN1
inactive: [1]

CC(=O)Oc1ccccc1C(=O)O
inactive: all assays above

Cn1cnc([N+](=O)[O-])c1Sc1ncnc2nc[nH]c12
inactive: [2] | [3] | [1] | [4] | [5] | [6] | [7]
active: [9] 2510 nM

Cc1[nH]c(=O)c(C#N)cc1-c1ccncc1
inactive: [1]

CCCC(CCC)C(=O)O
not listed: [2] | [5]
inactive: all other assays above
